{"source": "PubChem BioAssay (NCATS)", "note": "Inconclusive results are not listed. Entries that show only a call come without a potency. The source made the active and inactive calls. Calls come from the whole dose curve; as a rule, active = well fitted inhibition curve with a large enough effect; inconclusive = small, poorly fitted or top-dose-only effect; inactive = flat fitted curve, though single readings scatter. Potency is the fitted concentration of half-maximal effect."}
{"target": "Dual specificity protein kinase CLK4 (Homo sapiens) (UniProt Q9HAZ1)", "sequence (Q9HAZ1 whole entry, looked up)": "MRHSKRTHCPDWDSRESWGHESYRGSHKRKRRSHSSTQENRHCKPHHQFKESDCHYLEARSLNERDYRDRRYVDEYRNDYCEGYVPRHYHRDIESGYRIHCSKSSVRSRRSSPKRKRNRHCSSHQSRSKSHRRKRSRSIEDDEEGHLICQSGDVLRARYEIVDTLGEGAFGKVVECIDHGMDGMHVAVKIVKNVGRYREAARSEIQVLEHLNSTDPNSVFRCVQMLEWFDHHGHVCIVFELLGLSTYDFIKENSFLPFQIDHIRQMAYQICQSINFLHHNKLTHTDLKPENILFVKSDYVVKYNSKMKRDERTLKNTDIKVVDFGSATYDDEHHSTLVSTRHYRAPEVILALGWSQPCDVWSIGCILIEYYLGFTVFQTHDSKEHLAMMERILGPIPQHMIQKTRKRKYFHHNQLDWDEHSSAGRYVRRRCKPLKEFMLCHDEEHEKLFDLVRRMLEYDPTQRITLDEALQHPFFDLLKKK", "experiment": "qHTS Assay for Inhibitors of CDC-like Kinase 4 (ADP-Glo Assay) (AID 1771); note: nearly all actives have a fitted effect of over 70% in size", "settings": "recombinant CLK4, ADP-Glo luminescence; series mostly up to 80 µM", "description": "NIH Molecular Libraries Probe Production Centers Network [MLPCN] NIH Chemical Genomics Center [NCGC] MLPCN Grant: 1R03MH084827-01 Assay Submitter (PI): Tom Misteli NCGC Assay Overview: Clk4 (Invitrogen, cat# PV3839) was assayed using ATP and the RS repeat peptide (AnaSpec cat # 61722) as substrates. In the assay, the ADP levels were detected using Promega ADP-Glo technology wherein the remaining ATP from the kinase reaction is first depleted with an ATPase reagent followed by a reagent that contains and enzyme which converts the ADP produced to ATP as well as Ultra-Glo luciferase and D-luciferin which generates a bioluminescence signal from the ATP. The positive control for the assay was TG003 (Sigma-Aldrich, cat# 300801-52-9) which has been described as an inhibitor of Clk 4[1].\nNCGC Assay Protocol Summary: Two uL/well of substrate-buffer solution (100 uM RS peptide, 1 uM ATP, 1x ADP-Glo Buffer A, 2 mM MgCl2, 0.5 mM EGTA, 2.5 mM DTT, 0.01% Triton X-100, final concentrations) was dispensed into 1536-well plates (Greiner, solid white, medium binding assay plates) with the Aurora Discovery BioRAPTR Flying Reagent Dispenser (FRD; Beckton-Dickenson). Twenty-three nanoliter of compound and control solutions were transferred to the assay plate using a Kalypsys pin-tool followed by 0.5 uL/well Clk4-buffer solution (25 nM Clk4, 1x ADP-Glo Buffer A, 2 mM MgCl2, 0.5 mM EGTA, 2.5 mM DTT, 0.01% Triton X-100 final concentration) dispensing for a total kinase reaction volume of 2.5 uL/ well. After 1 hr of room-temperature incubation, 2.5 uL ADP-Glo reagent was added and incubated at room temperature for 45 min to stop the kinetic reaction and degrade residual ATP. The ADP product was then converted to ATP by adding 5 uL per well of ADP-Glo Reagent II to yield a total assay volume of 10 uL/ well. Luminescence was detected after 30 min room temperature incubation with the Perkin Elmer Viewlux."}
{"smiles": "Cc1cccc(CNc2ncncc2-c2ccc(C(=O)N(C)C)cc2)c1", "Potency": "inactive"}
{"smiles": "COc1ccccc1-c1ccc2ncnc(Nc3ccccc3)c2c1", "Potency": "15.8 µM (active)"}
{"smiles": "Cc1cnc(CNc2cc(-c3ccc4c(c3)OCO4)ncn2)cn1", "Potency": "3.55 µM (active)"}
{"smiles": "COc1ccc(CNc2ncnc3ccc(-c4c(C)noc4C)cc23)c(OC)c1", "Potency": "15.8 µM (active)"}
{"smiles": "COc1ccccc1CCn1c(=O)c(-c2cn(C)c3ccccc23)nc2cncnc21", "Potency": "inactive"}
{"smiles": "COc1ccccc1CNc1ccnc(-c2cccc(C#N)c2)n1", "Potency": "7.94 µM (active)"}
{"smiles": "CCNc1ncc2nc(-c3cc(F)cc(F)c3)c(=O)n(CCOC)c2n1", "Potency": "inactive"}
{"smiles": "c1nc(NCCN2CCOCC2)c2cc(-c3ccoc3)ccc2n1", "Potency": "0.891 µM (active)"}
{"smiles": "CN1CCN(c2ccnc(-c3cccnc3)n2)CC1", "Potency": "15.8 µM (active)"}
{"smiles": "N#CCCn1c(=O)c(-c2ccc(Cl)cc2)nc2cnc(Nc3ccccc3)nc21", "Potency": "inactive"}
{"smiles": "CN(Cc1ccco1)c1ncncc1-c1ccccc1C(F)(F)F", "Potency": "inactive"}
{"smiles": "CCNc1ncc2nc(-c3cccc(C#N)c3)c(=O)n(Cc3cccc(OC)c3)c2n1", "Potency": "inactive"}
{"smiles": "c1nc(NC2CC2)c2cc(-c3ccoc3)ccc2n1", "Potency": "0.708 µM (active)"}
{"smiles": "c1nc(N2CCOCC2)c2cc(-c3ccoc3)ccc2n1", "Potency": "0.631 µM (active)"}
{"smiles": "CN(C)C(=O)c1ccc(-c2cncnc2Nc2ccc(F)cc2)cc1", "Potency": "25.1 µM (active)"}
{"smiles": "COc1ccccc1CNc1ncnc2ccc(-c3ccccc3C#N)cc12", "Potency": "7.94 µM (active)"}
{"smiles": "COc1ncc2nc(-c3cccs3)c(=O)n(Cc3cccs3)c2n1", "Potency": "inactive"}
{"smiles": "COc1cccc(Cn2c(=O)c(-c3cccs3)nc3cnc(OC)nc32)c1", "Potency": "inactive"}
{"smiles": "Cc1nc2cnc(Oc3cccc(Cl)c3)nc2n(C2CC2)c1=O", "Potency": "inactive"}
{"smiles": "CN1CCN(c2ncc3nc(-c4cccc(C#N)c4)c(=O)n(C[C@H]4CCCO4)c3n2)CC1", "Potency": "inactive"}
{"smiles": "COCCn1c(=O)c(-c2cccc(C#N)c2)nc2cnc(N3CCN(C)CC3)nc21", "Potency": "inactive"}
{"smiles": "COc1ccc2[nH]cc(CCNc3ccnc(-c4cccnc4)n3)c2c1", "Potency": "14.1 µM (active)"}
{"smiles": "COc1cccc(Nc2ncc3nc(-c4ccccc4)c(=O)n(C)c3n2)c1", "Potency": "inactive"}
{"smiles": "Cc1noc(C)c1-c1nccc(N(C)C)n1", "Potency": "inactive"}
{"smiles": "COc1ccccc1CCn1c(=O)c(CCc2ccccc2)nc2cncnc21", "Potency": "inactive"}
{"smiles": "CCNc1ncc2nc(-c3cccs3)c(=O)n(Cc3cccs3)c2n1", "Potency": "inactive"}
{"smiles": "CN1CCN(c2ncncc2-c2cccnc2)CC1", "Potency": "inactive"}
{"smiles": "COc1cccc(Cn2c(=O)c(-c3ccc(Cl)cc3)nc3cnc(N4CCN(C)CC4)nc32)c1", "Potency": "inactive"}
{"smiles": "N#CCCn1c(=O)c(-c2ccccc2)nc2cnc(N3CCOCC3)nc21", "Potency": "inactive"}
{"smiles": "COc1ccccc1CCn1c(=O)c(-c2cccc(Cl)c2)nc2cncnc21", "Potency": "inactive"}
{"smiles": "COc1ccccc1CNc1ncncc1-c1ccc(C(=O)N(C)C)cc1", "Potency": "14.1 µM (active)"}
{"smiles": "COc1ccccc1CNc1ccnc(-c2ccc(C(=O)N(C)C)cc2)n1", "Potency": "inactive"}
{"smiles": "Cc1nc2cnc(N3CCN(C)CC3)nc2n(C2CC2)c1=O", "Potency": "inactive"}
{"smiles": "COc1ccc(CNc2ncncc2-c2c(C)noc2C)c(OC)c1", "Potency": "inactive"}
{"smiles": "O=c1c(-c2ccccc2)nc2cnc(N3CCOCC3)nc2n1Cc1cccs1", "Potency": "inactive"}
{"smiles": "COc1ccc(-c2nc3cnc(N4CCOCC4)nc3n(Cc3cccc(OC)c3)c2=O)cc1", "Potency": "inactive"}
{"smiles": "COc1ccccc1CNc1nc(-c2cccnc2)nc2ccccc12", "Potency": "10 µM (active)"}
{"smiles": "COc1ccccc1-c1cncnc1N1CCN(C)CC1", "Potency": "inactive"}
{"smiles": "Cc1ccccc1-c1cc(N2CCNCC2)ncn1", "Potency": "inactive"}
{"smiles": "c1csc(CNc2ncncc2-c2ccoc2)c1", "Potency": "inactive"}
